According to publication PMC4081100, “A DNA-binding-site landscape and regulatory network analysis for NAC transcription factors in Arabidopsis thaliana”:

Target: GST-WRKY1(266-371) (Arabidopsis thaliana, UniProt Q9SI37 266-371)
Experiment: universal protein binding microarray (PBM); transcription factors of Arabidopsis thaliana; high values mean tight binding
Conditions: protein: recombinant; tags: GST; dsDNA, one strand shown
Summary of the method: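 Each value is a normalised enrichment score (E-score) describing binding. The GST-tagged proteins, NAC-domain, full-length or DNA-binding-domain, were induced in cells (zinc-finger proteins with zinc acetate added) and purified on glutathione–Sepharose 4B. They were applied at 200 to 500 nM final, in duplicate, to double-stranded custom all-10-mer Agilent 4 × 180K arrays, and gapped and ungapped 8-mers were scored.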

Chain of GST-WRKY1(266-371) (Q9SI37 266-371): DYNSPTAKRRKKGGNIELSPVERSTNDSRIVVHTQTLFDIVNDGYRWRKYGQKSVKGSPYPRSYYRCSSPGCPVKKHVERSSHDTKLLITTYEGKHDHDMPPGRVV

Sequence	binding signal
CGTCTGAC	0.418 E-score
GAGTCAGA	0.419 E-score
CTATGACC	0.412 E-score
GCTGACCC	0.444 E-score
CCTTGACC	0.487 E-score
ACCGGTCA	0.463 E-score
GGTCAGCA	0.456 E-score
GCCTTGAC	0.457 E-score
CCCGGTCA	0.445 E-score
CGTGGACC	0.444 E-score
CAGGGTCA	0.403 E-score
AGTCAGCC	0.415 E-score
AAGTCCAC	0.418 E-score
CTCTGACC	0.458 E-score
GGGGGTCA	0.423 E-score
CGAAGACC	0.436 E-score
CTAGGTCA	0.428 E-score
CATTGACC	0.491 E-score
GGAGTCAA	0.476 E-score
ACCAGTCA	0.421 E-score

Sequence	binding signal
GCCGTCAA	0.402 E-score
GACGACCA	0.43 E-score
GGCGGTCA	0.428 E-score
CAAGACCG	0.405 E-score
CAAGGTCA	0.425 E-score
GCTGACTA	0.417 E-score
GTCAGCAA	0.403 E-score
CTGACCCA	0.401 E-score
GTGGACCA	0.418 E-score
CCGAGTCA	0.409 E-score
CTGACCTA	0.413 E-score
CAGGTCAG	0.418 E-score
ATGAGTCA	0.427 E-score
GAGGTCAA	0.485 E-score
CGGTCTTC	0.438 E-score
ATGGTCAG	0.421 E-score
CTGACCGA	0.439 E-score
CGAGTCAA	0.477 E-score
AGCGGTCA	0.422 E-score
